Only some compounds are listed: those with a hit (about 7.7% of all), similar ones and a draw of the others.
Sm TGR block – qHTS Assay for the Inhibitors of Schistosoma Mansoni Peroxiredoxins; purified TGR, DTNB reduction, TNB absorbance 405 nm; Potency, µM (titrated, usually from 114 µM), inactives show top-dose activity change, negative = inhibition, most hits filed as inhibitors; hit rate 3% among 360,000; note: potency is the fitted concentration of half-maximal effect; nearly all actives have a fitted effect of over 60% in size
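Kinetic colorimetric format: TGR-catalysed, NADPH-driven DTNB reduction monitored via TNB absorbance. Enzyme dispensed at 20 nM; compound exposure 15 min at room temperature before reaction start.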
RE007 growth inh – qHTS Assay for Inhibitors of the HIV-1 protein Vpr; S. pombe RE007 Vpr strain, BacTiter-Glo ATP luminescence, 24 h; Potency, µM (series often up to 92.2 µM), for inactives: top-dose activity change, negative = less growth, most hits filed as inhibitors; hit rate 0.21% among 360,000; AID 651644, 2012; active = well fitted falling curve with a large enough effect; inconclusive = small, poorly fitted or top-dose-only effect; inactive = no such curve, though single readings can be large or run the other way; note: potency is the fitted concentration of half-maximal effect; nearly all actives have a fitted effect of over 50% in size
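Fission yeast strain RE007, carrying one chromosomally integrated HIV-1 vpr copy, was seeded at OD 0.01 in PMG+AL medium with 23 nL pinned compound. After 24 h at 30 °C and 99% humidity, viability was read by BacTiter-Glo luminescence.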
HCMV antiviral – qHTS Assay for inhibitors of the human cytomegalovirus (HCMV); HFF cells, HCMV-luciferase reporter, 72 h; hits give low values; activity change, negative = inhibition, % at 57.5 µM; hit rate 4.5% among 410,000; AID 1259415, 2018; in the data active = activity change below about -60%; inconclusive = no clear call, values can overlap the other calls; inactive = above about -39%
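Human foreskin fibroblasts infected with luciferase-reporter HCMV at MOI 1 PFU/cell, compounds at two doses. Luciferase measured 72 h post infection; normalized to buffer-only basal and Salinomycin (10uM) controls.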
FBPA Giardia inh – qHTS Assay for Inhibitors of Fructose-1,6-bisphosphate Aldolase from Giardia Lamblia. A8B2U2. purified Giardia FBPA. Potency, µM (doses to about 59.6 µM), for the others: top-dose activity, negative = inhibition, usual class: inhibitors. hit rate 0.71% among 290,000. AID 2451, 2010; note: potency is the fitted concentration of half-maximal effect; nearly all actives have a fitted effect of over 55% in size
Target sequence (A8B2U2 whole entry, looked up): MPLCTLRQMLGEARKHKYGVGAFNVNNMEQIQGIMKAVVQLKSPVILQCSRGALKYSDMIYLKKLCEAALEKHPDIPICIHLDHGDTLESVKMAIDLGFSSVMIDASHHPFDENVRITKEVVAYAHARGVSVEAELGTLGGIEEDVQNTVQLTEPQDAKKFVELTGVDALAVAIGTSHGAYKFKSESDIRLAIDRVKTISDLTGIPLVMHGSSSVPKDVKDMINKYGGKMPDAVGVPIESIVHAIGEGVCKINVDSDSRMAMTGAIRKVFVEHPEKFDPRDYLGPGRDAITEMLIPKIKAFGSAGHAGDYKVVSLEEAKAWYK
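Giardia FBPA (40 nM reagent) was preincubated 10 min at RT with compound (up to 57.5 uM final), then substrate plus GAPDH/TPI/NAD/arsenate coupling system with diaphorase/resazurin was added; resorufin fluorescence (525/598 nm) was read after 20 min.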
Tb PYK inh – qHTS of Trypanosoma Brucei Inhibitors. pyruvate kinase (Trypanosoma brucei), Q57TT1. TbPYK enzyme, Kinase-Glo Plus ATP luminescence, 45 min. Potency, µM (series often up to 76.8 µM), without a hit: at the top dose activity, negative = inhibition, actives largely listed as inhibitors. hit rate 0.12% among 410,000; note: potency is the fitted concentration of half-maximal effect; nearly all actives have a fitted effect of over 50% in size
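Luminescent Kinase-Glo Plus end-point after 45 min room-temperature reaction of T. brucei pyruvate kinase started with 130 uM ADP (final). Buffer TEA 50 mM pH 7.2 with KCl, MgCl2, BSA, Tween-20; titration-based qHTS with fitted concentration-effect curves.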
FMDV inh – High Throughput Screening for Foot and Mouth Disease Virus Antivirals. FMDV antiviral cell-based qHTS. AID 1159524, 2015. Potency, µM (doses to about 57.9 µM), without a hit: at the highest dose activity change, negative = inhibition, usual class: inhibitors. hit rate 1.2% among 410,000; calls by dose curve; tested in HEK293T cells; note: read-out not given here; potency is the fitted concentration of half-maximal effect; nearly all actives have a fitted effect of over 45% in size
* hit, by the source's call; ? = inconclusive; · = not tested or not shown; ! = not confirmed by another sample; [ ] = dose if it differs, or a comment. Unless noted, calls come from the whole dose curve; as a rule, active = well fitted curve in the direction sought with a large enough effect; inconclusive = small, poorly fitted or top-dose-only effect, or another doubt; inactive = no such curve, though single readings can be large; an effect the other way counts as inactive or inconclusive. % is set by controls: 0 for no effect and ±100 for the full control effect.

SMILES | Sm TGR block | RE007 growth inh | HCMV antiviral | FBPA Giardia inh | Tb PYK inh | FMDV inh
CCOC(=O)c1ccc(CN(Cc2ccc(F)cc2)S(=O)(=O)c2ccc(F)c(C(=O)Nc3c(C)cccc3C)c2)cc1 | 11% | · | ? | · | -2% | -9%
CC(=O)c1ccc(N2CCN(C(=O)c3cc(-c4cccnc4)nc4ccc(Br)cc34)CC2)cc1 | · | -8% | -24 | 0% | 2% | 5%
CC(N)(C(=O)O)c1ccc(P(=O)(O)O)cc1 (centres undefined) | · | · | · | · | · | -18%
Cc1ccc(S(=O)(=O)c2nc(S(C)(=O)=O)sc2N2CCN(C)CC2)cc1 | -4% | 5% | -104* | · | -3% | -2%
C/C=C\C=C/C(=O)Nc1cccc(C2=NOC3(C2)C[C@@H](C(N)=O)N(C(=O)[C@H]2CCC(=O)N2)C3)c1 (some centres undefined) | 3.5µM* | 0% | · | 0% | -13% | -9%
O=C(CCS(=O)(=O)c1cc2c(cc1Cl)NC(=O)CO2)NCc1ccc(Cl)cc1 | -2% | · | -1 | · | 0% | -7%
CC1(C)Oc2ccc3ccc(=O)oc3c2[C@H](O)[C@H]1O | 1% | 4% | -4 | · | 3% | -15%
Cc1ccccc1CN1CCNC(=O)C1CC(=O)N(C)CCC1CCOCC1 (centres undefined) | ? | 4% | 23 | · | -4% | -14%
O=C1NC(=O)N(c2ccc3c(c2)OCO3)C(=O)/C1=C/c1ccsc1 | ? | 6% | 30 | -9% | ? | ?
CC(C)c1nnc(NC(=O)CCS(=O)(=O)c2nc(-c3cccs3)cc(C(F)(F)F)n2)s1 | 20µM* | -10% | 43 | 2% | -6% | 14µM*
CCC(C)(C)n1nnnc1C(c1cc(OC)c(OC)c(OC)c1)N1CCN(c2ccccc2)CC1 (centres undefined) | 36% | -1% | -10 | 4% | 0% | 0%
O=C(Nc1nccs1)C(=O)c1c[nH]c2ccccc12 | -4% | -12% | 333 | 13% | 3% | 68%
Oc1ccc(-c2nc3ccccn3c2Nc2ccc3c(c2)OCCO3)cc1 | -2% | · | 10 | · | -3% | 5%
COc1ccc(CNC(=O)C2CCN(S(=O)(=O)Cc3ccccc3)CC2)cc1 | -25% | · | 14 | · | 0% | -19%
COc1ccc(C2=C(C(C)=O)Sc3nnc(-c4ccc(C)cc4)n3N2C(C)=O)cc1OC | -3% | · | -99* | · | 2% | -29%
CCCOc1ccc(/C=N/Nc2ccccc2[N+](=O)[O-])c(O)c1 | -4% | -16% | ? | 2% | ? | 11µM*
Oc1c(CN2CCOCC2)ccc2ccccc12 | 0.56µM* | -29% | -8 | ? | 1% | 1%
Cc1ccc(-c2noc(C3CC(=O)N(c4ccc5c(c4)OCCO5)C3)n2)cc1 (centres undefined) | 6% | · | 16 | · | 4% | -15%
O=C1c2c(O)ccc(O)c2C(=O)c2c(NCCNCCO)ccc(NCCNCCO)c21 | -9% | ? | -98* | ? | ? | ?
O=C(C1CC1)N(Cc1ccco1)c1nc(-c2ccccc2)cs1 | 32µM* | -11% | 5 | -9% | -3% | 7%
O=C(/C=C/c1ccco1)N(Cc1cccc(Br)c1)C1CCS(=O)(=O)C1 (centres undefined) | 3.2µM* | -6% | 4 | 0% | -22% | -16%
Cc1nn(C(C)C(=O)N2CCN(c3ccc(Cl)cc3)CC2)c(=O)c2cc3occc3n12 (centres undefined) | -15% | · | ? | · | 6% | ?
Cn1ncc(N=Cc2c(O)ccc3ccccc23)c1C(=O)N1CCOCC1 | · | 3% | 20 | · | -5% | -19%
COc1ccc2c(c1)C(C)=CC(C)(C)N2S(=O)(=O)c1ccc(Br)cc1 | 6% | -3% | -80* | 7% | -3% | -17%
Cc1cc2[nH]c3c4ccccc4nc(C)c3c2cc1C | · | -9% | -101* | · | -1% | -13%
SMILES | Sm TGR block | RE007 growth inh | HCMV antiviral | FBPA Giardia inh | Tb PYK inh | FMDV inh
Cc1ccc2ncc(C(=O)NCc3ccccc3Cl)c(=O)n2c1 | 9% | · | -8 | · | 4% | 13%
CCC1CN(CCNC(=O)C(C)(C)O)Cc2cc(OC)ccc2O1 (centres undefined) | · | · | · | · | · | -7%
Cc1ccc(-c2csc(=Nc3cccnc3)n2CCCn2ccnc2)cc1C | -16% | -6% | -95* | 4% | -7% | 16µM*
Cc1ccccc1CN(C)Cc1cc(=O)oc2c(C)c(C)ccc12 | -9% | 8% | -15 | 5% | 3% | ?
Cc1ccccc1Cn1c(=O)n(CCCCC(=O)NCc2ccccc2Cl)c(=O)c2ccccc21 | 1% | · | 17 | · | 7% | 3%
C/C=C(/C)C(=O)O[C@H]1CC(C)=CC(=O)[C@@]2(C)CC[C@@](O)(C(C)C)[C@H]12 | · | · | · | 4% | · | ·
CC(=O)C1=C(C)NC(SCC(=O)c2ccccc2)=C(C#N)C1CC(C)C (centres undefined) | 24% | 11% | 7 | -6% | 32µM* | -9%
CC1(C)Cc2ccccc2C(c2cc3ccccc3oc2=O)=N1 | -27% | -9% | -70* | 4% | -5% | -16%
COc1ccccc1N1CCN(c2nc(C)nc3c2oc2ccccc23)CC1 | -9% | 2% | -82* | -2% | -6% | 28µM*
COc1ccc(CCNC(=O)C(=O)NCC2CCCN2S(=O)(=O)c2ccccc2)cc1OC (centres undefined) | -1% | 2% | -4 | · | -2% | 22µM*
O=C(/C=C/c1ccco1)c1ccc(NC(=O)C23CC4CC(CC(C4)C2)C3)cc1 | 10µM* | -13% | -37 | -7% | ? | -28%
COc1ccc2c3c([nH]c2c1)[C@H](CO)N(C(=O)C1CCC1)CC31CCN(C(=O)c2ccncc2)CC1 | · | · | 11 | · | · | ·
CCOC(=O)N1CCC(N2Cc3cccc(C(=O)Nc4ccc(CC)cc4)c3C2=O)CC1 | -14% | 16% | 65 | -3% | 2% | -15%
C#CC[N+](C)(C)C(C#Cc1ccccc1)CC=C (centres undefined) | 2% | 8% | -89* | 0% | 1% | 23%
Nc1ccc2c(c1)OC1(CCCC1)O2 | -18% | -8% | -86* | -9% | -9% | 1.4µM*
CCCCCCCOC(=O)C[N+](C)(C)CCOC1CC2CCC1(C)C2(C)C (centres undefined) | -3% | 27% | -73* | 6% | -9% | 35µM*
COc1cccc(CN(C)C(=O)c2cccc(NC(=O)CC3SC(N4CCCCC4)=NC3=O)c2)c1OC (centres undefined) | -7% | 8% | -24 | · | 1% | ?
O=S(=O)(CC(CN1CCCCC1)N1CCCCC1)c1ccccc1 (centres undefined) | -3% | 5% | -99* | 1% | -4% | 35µM*
CCOC(=O)C1CCCCN1Cc1nc(N2CCN(C(C)=O)CC2)c2ccccc2n1 (centres undefined) | · | · | · | · | · | 5%
CCOC(=O)C1CCCN(CCc2ccccc2)C1 (centres undefined) | 8% | -9% | 25 | ? | 4% | -13%
Cc1cccc(N2CCN(C(=O)C3CCN(c4ncnc5c4nc4n5CCCCC4)CC3)CC2)c1C | -9% | 18% | -77*! | · | 0% | 20µM*

High-throughput results from PubChem.
